# Screening data as filed in PubChem.
# Most compounds without a hit are left out; they make up all but 9% or so of the library.
# HTT aggregate = reduces HttQ103-GFP aggregates in PC12 cells | PC12 HttQ103-GFP aggregates, Acumen cytometry, 40 h | Potency, µM (highest dose often 46.1 µM), inactives show at the top dose activity change, negative = inhibition, usual class: inhibitors | hit rate 1.1% among 220,000 | AID 1688; note: % is set by controls: 0 for no effect and ±100 for the full control effect; nearly all actives have a fitted effect of over 60% in size
#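 PC12 cells stably carrying ecdysone-inducible HTT exon 1 Q103–GFP were induced with tebufenozide (100 nM final) and treated with library compounds in titration. GFP aggregates in lysates were counted by laser scanning cytometry.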
# ALDH1A1 block = ALDH1A1 (human) enzyme inhibition | AID 1030 | hit rate 7.3% among 220,000 | Potency, µM (series often up to 75.3 µM), for the others: top-dose activity, negative = inhibition, usual class: inhibitors | P00352 | Purified ALDH1A1, NADH fluorescence, propionaldehyde substrate; active = well fitted inhibition curve with a large enough effect, not every such curve was filed as active; inconclusive = small, poorly fitted or top-dose-only effect, or another doubt; inactive = no such curve, though single readings can be large or run the other way;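 note: plate controls were no enzyme wells and a reference inhibitor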
# HTT ATP protect = cytoprotection in Huntington HTT-Q103 PC12 cell model | PC12 HTT-Q103 induced, cytoprotection, ATP luminescence, 40 h | Potency, µM (highest dose often 56.4 µM), without a hit: cytoprotection (ATP increase), usual class: activators | hit rate 0.14% among 230,000; note: % of control where 0% means no effect; nearly all actives have a fitted effect of over 45% in size
#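 Readout: ATPlite luminescence (ATP level). Model: stable PC12, inducible Htt exon1 Q103-GFP. Inducer: tebufenozide, 100 nM final. Compounds: dose series. No G418 in medium.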
# HPGD inh = inhibitors of human 15-hydroxyprostaglandin dehydrogenase (HPGD); purified HPGD, NADH fluorescence kinetic, PGE2 substrate; Potency, µM, inactives show top-dose activity change, negative = inhibition, hits mostly inhibitors; P15428; hit rate 4.3% among 150,000; AID 894; active = well fitted inhibition curve with a large enough effect, not every such curve was filed as active; inconclusive = small, poorly fitted or top-dose-only effect, or another doubt; inactive = no such curve, though single readings can be large or run the other way; note: % is set by controls: 0 for no effect and ±100 for the full control effect
# Target sequence (P15428 whole entry, looked up): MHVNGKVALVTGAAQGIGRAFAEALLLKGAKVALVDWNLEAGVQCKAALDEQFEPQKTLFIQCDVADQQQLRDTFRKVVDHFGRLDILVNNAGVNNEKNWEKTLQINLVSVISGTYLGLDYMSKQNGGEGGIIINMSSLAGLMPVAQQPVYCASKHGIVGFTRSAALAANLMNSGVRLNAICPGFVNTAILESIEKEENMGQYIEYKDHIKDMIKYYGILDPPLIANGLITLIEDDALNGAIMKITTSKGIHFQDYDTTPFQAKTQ
#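 NADH formation kinetics: reaction with 30 uM PGE2 and 1 mM NAD+ (final), 20 nM enzyme, Tris-HCl pH 8 with Tween 20, after 15 min compound preincubation at room temperature. Fluorescence change, last versus first of five reads.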
# LMNA splice mod = LMNA splicing modulation | HeLa LMNA splicing GFP/RFP minigene ratio, 48 h | Potency, µM (highest dose often 46.1 µM), for inactives: at the highest dose ratio change, negative = inhibition, usual class: inhibitors | hit rate 0.01% among 200,000; active = well fitted inhibition curve with a large enough effect in the signal ratio, with a control signal flat, not every such curve was filed as active; inconclusive = small, poorly fitted or top-dose-only effect, or effect the other way, or a change in a side signal; the % refers to the signal ratio; note: % is set by controls: 0 for no effect and ±100 for the full control effect
#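 S3 HeLa stable clones carrying a lamin A-EGFP splicing minigene plus DsRed2 were seeded at 600 cells/well in Opti-MEM with 2% FBS, pin-dosed and incubated 48 h at 37°C. Acumen cytometry (488 nm) gave the GFP/RFP total-intensity ratio.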
# Luc counter = blocks Kinase-Glo luciferase, a counter-screen artifact; hit rate 0.28% among 200,000; Potency, µM (titrated, usually from 38.3 µM), without a hit: at the highest dose activity change, negative = inhibition, actives largely listed as inhibitors; Q27757; Kinase-Glo luciferase, ATP luminescence, 8 min; AID 1379; note: % is set by controls: 0 for no effect and ±100 for the full control effect; nearly all actives have a fitted effect of over 60% in size
#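 Inhibition of Kinase-Glo luciferase light generation was assessed at 10 uM ATP in pH 7.2 imidazole buffer, with luminescence measured after eight minutes at ambient temperature.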
# The depositor's hits bear a star; ? = inconclusive; / = not tested or not shown; [ ] = dose if it differs, or a comment. Unless noted, calls come from the whole dose curve; as a rule, active = well fitted curve in the direction sought with a large enough effect; inconclusive = small, poorly fitted or top-dose-only effect, or another doubt; inactive = no such curve, though single readings can be large; an effect the other way counts as inactive or inconclusive. Potency is the fitted concentration of half-maximal effect.
SMILES,HTT aggregate,ALDH1A1 block,HTT ATP protect,HPGD inh,LMNA splice mod,Luc counter
CCn1c(C)nc2cc(C(=O)NNS(=O)(=O)c3c(F)cc(F)c(Cl)c3F)ccc21,5%,3%,-12%,/,-15%[46 µM],2%
CCOc1ccc(CC(=O)NCCc2csc(-c3ccc(C(F)(F)F)cc3)n2)cc1,/,/,/,/,-1%[46 µM],/
Cc1ccc(S(=O)(=O)Cc2sc3ccccc3[n+]2C)cc1,-21%,?,30%,22µM*,9%,-3%
CCN(CC)c1ccc(/C=N/Nc2cccc(C)c2)c(O)c1,-5%,10µM*,41%[10 µM],22µM*,8%,3%
Cn1c(SCc2cccc(C(F)(F)F)c2)nnc1-c1ccco1,-11%,12%,-6%,-12%,?,-2%
Cc1ccccc1N=C/C=C1\N(C)c2ccccc2C1(C)C,14µM*,-14%,-61%,-16%,?,-2%
O=C(c1n[nH]c2c1CCCC2)n1ccnc1,-17%,-8%,8%[1.9 µM],-11%,1%,-4%
Cc1ccccc1Cn1c(O)c(N=NC(=S)Nc2ccccc2F)c2ccccc21,?,32µM*,2%,/,?,-2%
Cc1ccc(NC(=O)C(Nc2ccccc2)c2ccccc2)cc1 (centres undefined),0%,-9%,-6%[10 µM],-4%,-8%,5%
O=c1c2cnn(-c3ccccc3)c2nc(-c2cccs2)n1-c1ccc(Br)cc1,2%,-6%,-1%,-5%,5%[0.0737 µM],3%
C/C(=N\NC(=O)CCC(=O)O)c1c(-c2ccccc2)c2cc(Br)ccc2[nH]c1=O,0%[9.22 µM],/,6%[10 µM],/,/,/
Cc1ccc(/C(N)=N/OC(=O)c2cccs2)cc1,-1%,5%,26%[10 µM],-9%,-15%,-11%
CC(C)NCCCCOc1cccc(Br)c1,9%,?,-3%[10 µM],-2%,-10%,0%
N#CC1=C2SCN(Cc3ccco3)CN2C(=O)CC1c1cccc2ccccc12 (centres undefined),5%,?,-18%[0.074 µM],?,10%,-2%
COc1ccc(OCC(=O)Nc2ccc(N3CCOCC3)cc2)cc1,8%,-6%,-6%,-8%,-2%,-5%
Nc1nc2c(c(=O)[nH]1)C(c1cccc3ccccc13)C1=C(N2)c2ccccc2C1=O (centres undefined),-26%,3.2µM*,-65%,/,/,-2%
CCCC(=O)Nc1ccc(C(=O)NCC2CCCO2)cc1 (centres undefined),2%,?,16%[10 µM],11µM*,0%,-5%
CCCn1nc(C(=O)Nc2cccc(C(=O)OC)c2)c2ccccc2c1=O,25%,4.5µM*,4%,-12%,?,-2%
COCc1cc(C)nc2sc(C(=O)N3CCCC3)c(N)c12,-7%,?,-25%,2.5µM*,3%,-3%
O=C(Nc1cccc2[nH]ncc12)c1ccc(F)cc1,5µM*,5%,-15%,?,?,-20%
COc1cc(NC(=S)NC(=O)c2cc(C)cc(C)c2)ccc1NC(=O)c1cccs1,2%,14µM*,8%[10 µM],-18%,-10%,2%
CCCCC[C@H](O)/C=C/[C@H]1[C@H](O)CC(=O)[C@@H]1C/C=C\CCCC(=O)O,2%,-1%,?,-17%,/,1%
Cc1cc(=O)[nH]c2c(N=Nc3ccc(O)cc3)c(N)nn12,-8%[9.22 µM],18µM*,-10%[10 µM],/,/,-3%
Cc1cc(NCc2ccncc2)ccc1Br,15%[9.22 µM],22µM*,14%[10 µM],/,/,1%
Brc1ccc2ncnc(NCc3ccccc3)c2c1,2.2µM*,-12%,22%,-29%,?,17%
SMILES,HTT aggregate,ALDH1A1 block,HTT ATP protect,HPGD inh,LMNA splice mod,Luc counter
CN(CC(=O)N1CCN(c2ccccn2)CC1)S(=O)(=O)c1cccc2nsnc12,2%,-2%,/,-7%,7%,-1%
O=C(c1cnn(C(=O)c2ccccc2)c1)c1ccccc1O,-31%,2.2µM*,4%[10 µM],-18%,6%,-5%
O=C(c1nsc(Cl)c1Cl)N1CCCCC1,-4%,0%,-7%[10 µM],2.5µM*,?,-2%
Cc1cccc(CN2CCc3c(OCC(=O)N4CCCc5ccccc54)cccc3C2=O)c1,?,16µM*,-9%[10 µM],-25%,?,1%
CCOC(=O)c1sc(=S)n(C)c1NC(=O)c1ccccc1C,14%,10µM*,-4%[10 µM],10µM*,8%,0%
O=C(c1ccc2c(c1)C(=O)N(CCCO)C2=O)c1ccc2c(c1)C(=O)N(CCCO)C2=O,-14%,?,-1%,-9%,-3%,0%
CNc1nc(-c2ccccn2)nnc1-c1ccccc1,?,-2%,-46%[10 µM],-10%,?,16%
COC(=O)c1cnn(-c2ccccc2)c1N,2%[9.22 µM],/,2%[10 µM],/,/,/
CC(C)c1ccc(NC(=O)NCc2ccc(F)cc2)cc1,-21%,-5%,-88%,/,9%[46 µM],3%
Cc1cc(C(=O)COc2ccc([N+](=O)[O-])cc2)c(C)n1C1CC1,-7%[9.22 µM],11µM*,13%[10 µM],/,0%[46 µM],/
O=C(NNc1nc2ccccc2s1)c1ccc(F)cc1,-21%,-12%,2%[10 µM],-11%,?,1%
CCOc1ccc(NCc2nnc(SCc3ccccc3Cl)n2-c2ccccc2)cc1,-22%,13µM*,-47%,-15%,-5%,1%
COc1ccc(-n2c(C)cc(C(=O)COc3ccc(-n4cnnn4)cc3)c2C)cc1,-13%,0%,0%[10 µM],-6%,6%,0%
CC1CCCC(C)N1/N=C/c1cc(Br)c(O)c(Br)c1 (centres undefined),8%,?,-15%[10 µM],-13%,10%,0%
CCOC(=O)c1sc(=S)n(-c2cc(F)ccc2F)c1N,-19%,20µM*,-8%[0.074 µM],25µM*,?,2%
Cc1cc(=O)oc2cc(OCC(=O)N/N=C/c3ccccc3[N+](=O)[O-])ccc12,14%,?,-21%[10 µM],-24%,?,3%
CCOc1ccccc1Nc1nc(-c2sc(NC(=O)c3ccccc3)nc2C)cs1,-1%,?,-28%,-22%,-2%,-2%
N#Cc1ccc(NC(=O)CCc2ccc(S(=O)(=O)N3CCOCC3)cc2)cc1,16%[9.22 µM],?,-16%,-13%,-7%,3%
O=C(O)C1C2C=CC(C2)C1C(=O)Nc1ccc(C(=O)N2CCCCC2)cc1 (centres undefined),-5%,?,-8%,1.3µM*,1%,1%
Cn1c(SCC(=O)Nc2ccc(N3CCOCC3)cc2)nnc1-c1ccccc1,2%,?,-25%,2%,0%,1%
O=C(CCCc1ccccc1)NCc1cn2ccsc2n1,?,3%,5%,-16%,-9%,3%
CCC(=O)N1CCc2cc(CNS(=O)(=O)c3ccc(NC(=O)CC(C)C)cc3)ccc21,/,/,/,/,0%[46 µM],/
C=C(C(=O)C(C)(C)O)C(O)c1ccc([N+](=O)[O-])cc1 (centres undefined),/,?,41%,25µM*,/,-2%
